RmlCD inh mix – RmlC/RmlD inhibition, mixture screen. RmlC/RmlD coupled enzyme inhibition, 384-well mixture HTS. inhibition, % at 5.5 µM. 110,000 compounds, 0.39% hits. AID 1532; in the data active = inhibition above about 30%, passing the limit was not always enough
YopH PTP inh – blocks Yersinia enterocolitica YopH tyrosine phosphatase; fluorescence Ex485/Em525; inhibition, % (no concentration beside the values); 140,000 compounds, 0.16% hits; in the data active = inhibition above about 50%
The depositor's hits bear a star; . = no result shown. Most compounds without a hit are left out; they make up all but 0.44% or so of the library.

SMILES	RmlCD inh mix	YopH PTP inh
Cc1cccn2c(=O)c(C=Nc3ccccc3)c(NCCO)nc12	36.6*	-46.0
CCOC(=O)c1nc(C)n(-c2ccc(Cl)cc2)n1	-1.2	51.9*
CC(c1ccccc1)N1CC(C(=O)N2CCN(c3ccc(F)cc3)CC2)CC1=O (centres undefined)	7.3	-15.2
COC(=O)c1cccc(NC(=O)CN2CCN(Cc3ccccc3)CC2)c1	4.2	-13.5
Cc1ccc(C(C[N+](=O)[O-])c2c(C)[nH]n(-c3ccccc3)c2=O)cc1 (centres undefined)	.	82.8*
c1c2c(cc3sc(N4CCCCC4)nc13)OCO2	.	-51.5
Cc1[nH]n(-c2ccccc2)c(=O)c1Sc1ccc(Cl)cc1	4.4	-1.2
CCN(CC1COc2ccccc2O1)S(=O)(=O)c1ccc(C)cc1 (centres undefined)	.	-10.5
CCOC(=O)c1c(NC(=O)c2nn(CC)cc2Br)c(C#N)nn1-c1ccccc1	-10.9	52.2*
CCCNC(=O)c1cccc(C(F)(F)F)c1	-12.2	-4.7
COc1cc(/C=N/Nc2nc3ccccc3[nH]2)cc(OC)c1O	.	-27.5
COC(=O)c1ccc(Cl)c(NC(=O)CN2CCN(Cc3ccccc3)CC2)c1	11.8	63.7*
O=C1CC(N2CCC(c3nc4ccccc4s3)CC2)C(=O)N1 (centres undefined)	-13.2	-27.5
O=C(NCCc1c[nH]c2ccccc12)C(=O)Nc1ccccc1	-11.0	.
Cc1[nH]n(-c2ccccc2)c(=O)c1C(C[N+](=O)[O-])c1ccc(F)cc1 (centres undefined)	.	-3.5
Cc1ccc(S(=O)(=O)CCc2nnc(NC(=O)COc3cccc(C)c3)s2)cc1	5.2	-31.3
O=C(Cn1ncc(Cl)c(Cl)c1=O)N1CCN(S(=O)(=O)c2ccc3ccccc3c2)CC1	.	-18.4
Cc1cccc2cc(CN(Cc3nnnn3Cc3ccco3)C3CCCC3)c3nnnn3c12	-13.0	-7.3
O=C1NCCCC2c3cc(O)c4ccccc4c3OC12N1CCCCC1 (centres undefined)	7.7	74.5*
C/C=C1\COC(C(=O)NCCCN2CCCC2=O)(C(F)(F)F)C=C1C=C(C)C (centres undefined)	-13.4	.
COc1cc(/C=N/NC(=O)Nc2cccc3nsnc23)cc(OC)c1OC	.	-36.1
O=c1c2ccccc2nc(N2CCCC2)n1-c1ccccc1	12.6	3.6
Cc1[nH]n(-c2ccccc2)c(=O)c1C(C[N+](=O)[O-])c1ccc(Cl)cc1 (centres undefined)	.	75.6*
CCCCn1c2c(c3ccccc31)CCc1nonc1-2	4.2	-27.1
CCNc1cc2n(c(=O)n1)CCc1cc(OC)c(OC)cc1-2	17.3	-0.5
SMILES	RmlCD inh mix	YopH PTP inh
CC(C)CC(NC(=O)C(COC(C)(C)C)NC(=O)C(Cc1ccc(O)cc1)NC(=O)C(CO)NC(=O)C(Cc1c[nH]c2ccccc12)NC(=O)C(Cc1cnc[nH]1)NC(=O)C1CCC(=O)N1)C(=O)N[C@@H](CCCN=C(N)N)C(=O)N1CCCC1C(=O)NNC(N)=O (some centres undefined)	-8.6	.
COc1cc(NCCCCCCCN)c2ncccc2c1	-15.3	52.5*
O=C(NCC1CCCO1)c1onc(CSc2ccc(F)c(F)c2)c1C(=O)O (centres undefined)	6.5	23.2
CN1CCc2cc3c(c4c2[C@H]1[C@H](O)c1ccccc1-4)OCO3	-9.1	101.0*
CCOC(=O)c1c(C)oc2c1c(C=NCc1ccccn1)c(O)c1ccccc12	.	56.6*
CCc1ccc(C(=O)C(C)OC(=O)C2COc3ccccc3O2)cc1 (centres undefined)	.	-30.4
CC[C@@H](CO)NC(=O)[C@@H]1C=C2c3cccc4c3c(cn4C)C[C@H]2N(C)C1	19.0	63.8*
CCOC(=O)c1sc2nc(N3CCCC3)c3c(c2c1N)CC(C)(C)OC3	45.1*	-17.2
CC(=O)Nc1ccc(-c2nnc(SCC(=O)n3c4c(c5ccccc53)CCCC4)n2C)cc1	-4.8	75.3*
O=C(c1ccco1)N1CCN(CC(=O)N2CCCc3c2c(=O)oc2ccc(O)cc32)CC1	17.3	52.6*
O=C(/C=N/O)NCc1ccncc1	-26.3	11.2
O=C(COc1ccccc1)NCc1nnc2c3ccccc3c(-c3ccccc3)nn12	.	-42.4
CC1(C)COC(c2cccc(C3=NC(C)(C)CO3)n2)=N1	.	-21.5
c1ccc(-c2csc3ncnc(NCCCN4CCOCC4)c23)cc1	-2.0	50.9*
CN(Cc1ccccc1)C(=O)CN(c1ccc(F)cc1)S(=O)(=O)c1ccc2c(c1)OCCO2	15.8	-12.8
CCOC(=O)c1c(C)oc2c1c(C=NCC1CCCO1)c(O)c1ccccc12 (centres undefined)	.	43.9
[O-]/[N+](=C\c1ccc(OC(F)F)cc1)c1ccccc1	-10.4	55.3*
O=C(CCS(=O)(=O)c1ccc(Br)s1)N1CCc2ccccc21	4.9	-27.9
O=C1c2ccccc2C(=O)N1Cc1nn2c(-c3ccc(Cl)cc3)nnc2s1	-2.5	.
COc1ccc(C(=O)N(CC2CCCO2)C(C(=O)NC2CCCC2)c2ccc(Cl)cc2)cc1OC (centres undefined)	-9.1	-31.1
COc1cc(C2c3c(oc4ccccc4c3=O)C(=O)N2Cc2ccncc2)ccc1O (centres undefined)	-14.8	-7.1
CCOC(=O)c1cnn2c(C(F)(F)F)cc(-c3ccccc3)nc12	-14.1	-26.7
O=C(CN1CCN(Cc2ccccc2)CC1)N1CCCc2c1c(=O)oc1ccc(O)cc21	.	18.0
CCCCN=C1NC(=O)C(CC(=O)NCCc2ccc(OC)cc2)S1 (centres undefined)	.	-10.2
CCOC(=O)c1nc(N)c(=O)n(-c2ccc(C)cc2)n1	6.8	-28.2
SMILES	RmlCD inh mix	YopH PTP inh
Cc1cccn2c(=O)c(C=Nc3ccc(Cl)cc3)c(NCCO)nc12	1.2	-32.9
O=C(CN1CCN(c2ccccc2)CC1)Nc1ccc(Oc2ccccc2)cc1	-5.9	-1.2
Cn1c(SCC(=O)n2c3c(c4ccccc42)CCCC3)nnc1-c1ccccc1	0.2	4.8
[O-]/[N+](=C\c1ccncc1)c1ccccc1	.	58.6*
O=C(NCCN1CCCCC1)c1ccc(=O)oc1	47.8*	-7.7
c1csc(-c2csc3ncnc(NCCCN4CCOCC4)c23)c1	-10.2	10.8
COc1cccc(COc2ccccc2C2Nc3ccc(Br)cc3C(=O)N2NC(=O)c2ccncc2)c1 (centres undefined)	.	-20.8
CN1C[C@H](CNC(=O)OCc2ccccc2)C[C@@H]2c3cccc4c3c(cn4C)C[C@H]21	2.4	-11.2
COc1cc(-c2cc(C(=O)O)c3cc4c(cc3n2)OCCO4)cc(OC)c1OC	6.3	-16.8
O=C(NCCN1CCCCC1)c1ccc2c(c1)OCCO2	6.1	-59.5
O=C(c1ccccc1)c1ccncc1	1.9	-30.4
Cc1cc(C)c2[nH]c(=O)c(=O)[nH]c2c1	-4.5	10.5
CCOC(=O)/C(=N\Nc1cc(Cl)ccc1Cl)N1CCN(CC)CC1	.	-14.7
CC(=O)Nc1nc2nc(-c3ccccc3)cc(-c3ccccc3)n2n1	18.3	-41.6
CC(=O)N1N=C(c2ccc3ccccc3c2)OC1(C)C	.	-15.0
COc1ccc2c(c1OC)C(=O)OC2C1c2c(cc3c(c2OC)OCO3)CCN1C (centres undefined)	-2.8	-19.6
CCN(CC)C(=O)c1cc2c(=O)n3ccccc3nc2s1	27.3	-20.2
O=C(CSc1nnc(-c2ccccc2)o1)n1c2c(c3ccccc31)CCCC2	-7.6	56.0*
[O-]/[N+](=C/c1ccc(F)cc1)c1ccccc1	7.4	53.2*

Assay outcomes (PubChem)
